Rows were chosen to be rich in hits. Some 21% of all compounds tested hit in one or more screens of this group.
NS1 function inh – influenza NS1 inhibition; 270,000 tested, 0.4% active; Potency, µM (highest dose often 46.1 µM), for inactives: at the top dose activity, positive = more growth; AID 2326; calls by dose curve; note: potency is the fitted concentration of half-maximal effect; actives are rising curves; nearly all actives have a fitted effect of over 50% in size
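S. cerevisiae expressing influenza A NS1, grown in glucose, washed, then diluted 1:100 into pH 6.0 -URA galactose medium with 23 nl compound. Growth recovery read as OD600; NS1-free strain serves as control.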
Sm TGR inh – inhibitors of Schistosoma mansoni thioredoxin glutathione reductase | purified TGR, DTNB reduction, TNB absorbance 405 nm | Potency, µM (highest dose often 114 µM), inactives show top-dose activity change, negative = inhibition, actives largely listed as inhibitors | Q962Y6 | AID 485364 | 360,000 tested, 3% active; note: potency is the fitted concentration of half-maximal effect; % is set by controls: 0 for no effect and ±100 for the full control effect; nearly all actives have a fitted effect of over 60% in size
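First, TGR (20 nM dispensed) and NADPH were mixed with compound. Second, a 15 min room-temperature incubation followed. Third, further NADPH and then DTNB were added to start the reaction. Finally, TNB absorbance was monitored kinetically.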
Cycloheximide cs – counter-screen for Shiga toxin inhibitors: cycloheximide protein synthesis inhibition. AID 2314. 300,000 tested, 12% active. cell reporter, cycloheximide protein synthesis inhibition counterscreen. max response, %; in the data active = max response mostly above about 13%, no sharp cut-off; inactive = mostly below about 14%; note: read at 38.3 µM for the half of the compounds with a filed dose; 0% is about no effect
Pf growth 96h – P. falciparum growth inhibition at 96 hours; Potency, µM (highest dose often 28.7 µM), for inactives: top-dose activity change, negative = inhibition, usual class: inhibitors; P. falciparum luciferase reporter growth, 96 h; AID 504834; 320,000 tested, 6.9% active; note: potency is the fitted concentration of half-maximal effect; % is set by controls: 0 for no effect and ±100 for the full control effect
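Erythrocytes infected with luciferase-expressing P. falciparum were dispensed at 2% hematocrit and 0.05% parasitemia (final), then incubated with compounds 96 hours at 37 C in 5% CO2. Luminescence after detection reagent addition reported growth.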
Shiga toxin inh – inhibitors of Shiga toxin in Vero cells; Vero cells, Shiga toxin protein synthesis inhibition reporter; inhibition, % at 38.7 µM; 290,000 tested, 9.2% active; AID 2315; in the data active = inhibition mostly above about 28%, no sharp cut-off; inactive = mostly below about 43%; note: 0% is about no effect
Pf growth 48h – inhibits P. falciparum growth in the first generation, 48 h. P. falciparum luciferase growth in erythrocytes, 48 h. Potency, µM (top dose mostly 28.7 µM), for the others: at the top dose activity change, negative = inhibition, hits mostly inhibitors. 310,000 tested, 5.9% active. AID 504832; note: potency is the fitted concentration of half-maximal effect; % is set by controls: 0 for no effect and ±100 for the full control effect
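First compound was added to culture medium, then infected red cells at 0.1% parasitemia and 2% hematocrit (final). After incubation at 37 C under 5% CO2, luciferase detection reagent was dispensed and light output recorded.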
* hit, by the source's call; i = inactive; ? = inconclusive; . = no result given; [ ] = another dose, or the depositor's remark. Unless noted, calls come from the whole dose curve; as a rule, active = well fitted curve in the direction sought with a large enough effect; inconclusive = small, poorly fitted or top-dose-only effect, or another doubt; inactive = no such curve, though single readings can be large; an effect the other way counts as inactive or inconclusive.

SMILES	NS1 function inh	Sm TGR inh	Cycloheximide cs	Pf growth 96h	Shiga toxin inh	Pf growth 48h
COc1ccc(OC)c(S(=O)(=O)NCC(c2ccc(N(C)C)cc2)N2CCOCC2)c1 (stereo not drawn)	.	-9.2%	.	.	.	.
COc1ccc(S(=O)(=O)N2CCCC(C(=O)NCC3CCCO3)C2)cc1C (stereo not drawn)	15.4%	0.5%	4.6	0.0%	-10.7	-13.7%
CC1=C(C(=O)Nc2ccccc2C(=O)N2CCC(C)CC2)SCCO1	0.8%	3.8%	-0.7	-24.1%	-5.6	13.1µM*
NC(=O)c1ccccc1NC(=O)CCc1ccccc1	-8.8%	-8.2%[11.4 µM]	28.5*	77.9%	52.3	.
COc1ccc(-c2oc3cccnc3c2-c2ccc(OC)nc2)cc1	-57.8%	-24.7%	24.8*	?	22.4*	-1.9%
Cc1ccc(CN2C(=O)C3CCCN3c3ccc(C#N)cc32)cc1 (stereo not drawn)	14.3%	-21.9%	0.6	1.65µM*	-3.9	?
C/C=C(\C)C(=O)NCCN1C2=NC[C@H](C)N2C[C@@H]1Cc1ccc(OC)cc1	-4.1%	-3.1%	-1.5	63.3%	14.4	45.8%
O=C(O)C1CC=CCC1C(=O)Nc1ccc2c(c1)OCCO2 (stereo not drawn)	-1.7%	8.3%	60.8*	42.9%	36.2*	89.6%
O=C1SC(c2ccccc2)=N/C1=C/c1ccco1	8.1%	?	-4.3	-16.2%	25.7	0.8%
CCCC(C(=O)Nc1ccncc1)c1ccccc1 (stereo not drawn)	6.4%	-3.8%	-2.5	2.94µM*	-37.5	?
CC1CCCCC1NC(=O)Cn1cccc1C(=O)c1ccccc1 (stereo not drawn)	-7.1%	4.8%	15.5*	-11.0%	24.9	-1.0%
O=C(OCn1ncc(Cl)c(Cl)c1=O)c1ccccc1Cl	-109.7%	7.08µM*	-7.8	5.5%	-10.4	-0.1%
COCCn1c(C)cc(O)c(C(c2ccc(Cl)cc2)N2CCCCC2)c1=O (stereo not drawn)	.	10µM*	.	.	.	.
Cc1ccc(Nc2nc(-c3ccccc3)c(CC(=O)O)s2)cc1	.	-34.7%	47.5*	?	82.3*	66.7%
N#C/C(=C\c1ccc([N+](=O)[O-])cc1)C(=O)NCCCn1ccnc1	-10.5%	-21.6%	3.7	1.6%	-2.8	-7.4%
COc1ccc(-c2nc(CSCC(=O)NCCC3=CCCCC3)c(C)o2)cc1OC	-10.2%	-56.9%	-3.8	22.9%	-6.2	.
O=C(Oc1cccc(C(=S)N2CCCCC2)c1)c1ccccc1	.	-0.9%	3.5	7.38µM*	19.1	24.5%
COC(=O)N=Nc1c(O)n(Cc2ccccc2)c2ccccc12	2.5%	11.8%	-1.6	2.5%	12.5	-15.8%
c1ccc(OCCOCCN2CCN(C(c3ccccc3)c3ccccc3)CC2)cc1	-29.7%	-0.8%	-3.3	-22.7%	3.2	?
O=C1C=C(O)C(n2cncn2)C(c2ccc(F)cc2)C1 (stereo not drawn)	.	-0.3%	-9.3	-7.1%	15.8	i
O=C(CSc1nc2ccccc2c2nc(-c3ccccc3)nn12)Nc1ccc(Br)cc1	.	8.4%	.	.	.	.
BrCCOCCOc1ccc2ccccc2c1	3.8%	-11.9%	65.4*	1.9%	26.4	56.4%
CC(C)=NNc1nc2sc3c(c2c(=O)[nH]1)CC(C)(C)OC3	0.3%	-6.1%	9.6	-11.9%	-13.1	-23.7%
COc1ccc2ccc(OCC(=O)Nc3cc(C)on3)cc2c1	.	-5.3%	.	?	.	11.7µM*
Cc1cc(NC(=O)c2oc3c(c2C)-c2[nH]ncc2CC3)ccc1Br	.	1.2%	.	.	.	.
SMILES	NS1 function inh	Sm TGR inh	Cycloheximide cs	Pf growth 96h	Shiga toxin inh	Pf growth 48h
CC(C)Cc1ccc(C(C)NC(=O)Cc2ccc(S(=O)(=O)N3CCOCC3)s2)cc1 (stereo not drawn)	.	0.8%	.	-0.4%	.	0.3%
Cc1cc(C(=O)OCC(=O)NCCc2ccc(S(N)(=O)=O)cc2)c2ccccc2n1	.	4.3%	.	?	.	-7.1%
CCc1cccc(C)c1NC(=O)c1cc2ccccc2o1	.	-7.1%	.	.	.	.
OCC1OC(n2cnc3c(=S)nc[nH]c32)C(O)C1O (stereo not drawn)	.	.	.	9.53µM*	.	?
Cc1ccc(S(=O)(=O)N(C)C)cc1NC(=O)COc1ccccc1C(=O)Nc1ccccc1	.	-2.0%	.	?	.	11.7µM*
COc1cccc(NC(=O)c2cc(CN3CCOCC3)on2)c1	.	-6.2%	.	.	.	.
Oc1[nH]c(N=C2N=c3ccccc3=N2)c2ccccc12	-40.8%	6.9%	35.3*	2.33µM*	59.9*	-51.1%
O=S(=O)(c1ccccc1)N1CCN(c2ncnc3scc(-c4ccccc4)c23)CC1	14.3%	2.3%	1.8	4.5%	-6.3	?
COc1cc([C@@H]2Nc3c(F)cccc3[C@@H]3C=CC[C@@H]32)cc(Br)c1OC	.	-1.2%	.	.	.	.
O=C1c2ccccc2S(=O)(=O)N1CC(O)COc1ccc(Cl)cc1 (stereo not drawn)	-66.0%	0.0%	9.3	6.57µM*	37.7	9.5%
O=C(CCCN1C(=O)/C(=C/c2ccco2)SC1=S)Nc1cccc(C(=O)O)c1	4.2%	-6.4%	-3.0	13.1µM*	-6.2	-8.1%
COc1ccc(C(=O)NCc2ccc(N3CCN(C)CC3)cc2)cc1	0.5%	33.2%	10.0	-6.3%	1.0	21.3%
COc1ccc(C(CNC(=O)c2cc(C)oc2C)N2CCOCC2)cc1 (stereo not drawn)	4.8%	28.2µM*	-1.7	13.1%	52.5	-1.3%
O=C(O)Cc1sc(Nc2ccccc2Cl)nc1-c1ccccc1	.	-6.9%	.	.	.	.
COc1ccc(OC)c(NC(=O)CCN2CCN(c3ccccc3)CC2)c1	-2.0%	0.0%	-1.5	?	-3.9	1.9%
O=c1[nH]c(=O)n(Cc2ccc(F)cc2)c(O)c1C=Nc1ccc(Cl)cc1	.	?	1.6	-1.0%	17.2	0.0%
COc1ccc(-n2ncc(N(C)n3cccc3)c(Cl)c2=O)cc1	-70.1%	0.2%	28.2*	i	87.0*	306.2%
COCCn1c(SCC(=O)N2CCCCC2)nc2c([nH]c3ccccc32)c1=O	9.1%	9.7%	9.2	?	-7.7	11.7µM*
COc1ccc(N(C(=O)CNC(=O)c2ccco2)C(C(=O)NCC2CCCO2)c2ccc(OC)c(OC)c2)cc1 (stereo not drawn)	-3.8%	-2.8%	-0.4	-10.2%	9.7	-30.3%
CCCOc1ccc(-c2nonc2NC(=O)c2oc3ccc(Cl)cc3c2C)cc1OCCC	.	0.3%	.	.	.	.
OCC1CCN(Cc2cn(Cc3ccccc3)nc2-c2cc3ccccc3o2)CC1	2.5%	1.2%	-5.0	?	-2.0	?

Compound activity (PubChem BioAssay)
